The text below walks through data of ChEMBL document CHEMBL4513216, “Probing the Open Global Health Chemical Diversity Library for Multistage-Active Starting Points for Next-Generation Antimalarials” (ACS Infect Dis, 2020).

Among all 65,000 compounds or so, about 2,100 (3.2%) showed an effect of 50% or more. The median lay at about -52%. What follows is part of a selection rich in strong results, with near analogues and random picks from the rest.

The test relates to Plasmodium falciparum. The test is described as follows: Screen against P. falciparum Asexual Blood Stage (ABS), at 5uM. The format is functional, Dd2. Conditions: tested at 5 uM.
With `CN1CCCc2c1nc1c(c2N)CCCC1`, the INHIBITION was 75.8%.
`CCn1ccnc1CN1CCCN(C(=O)Cc2ccc(F)cc2)CC1`: the INHIBITION turned out to be -4.98%.
The result for `O=C(C1CCOCC1)N1C[C@@H]2CC[C@H]1CN(Cc1ccncc1)C2` reads -111%; that for `Cn1cnc(S(=O)(=O)N2C[C@H]3CN(Cc4ccccn4)C[C@H]3C2)c1`, -85.5%; that for `Cc1noc(C)c1CN1C[C@H]2CN(Cc3cccc(F)c3)C[C@H]2C1`, 55.4%.
Then `Cc1cc(CN2C[C@@H]3CC[C@H]2CN(Cc2[nH]cnc2C)C3)on1`, with -63.7%; and `Cc1cc(NC2CC3(CCN(Cc4cscn4)C3)C2)ncn1` (stereo not given), with 19.4%.
In the case of `Cc1cnc(N2CCC[C@@H]3CN(CC(=O)N(C)C)C[C@@H]32)nc1`, the INHIBITION stood at -22.5%.
Then `O=C(c1ccco1)N1CCN2C[C@H](Oc3cncnc3)C[C@H]2C1`, with -20.6%; and `CC(Cc1ccccn1)N(C)Cc1ccc2c(c1)CCO2` (stereo not given), with 8.31%; and `O=C(c1cccc(F)c1)N1C[C@H]2CN(Cc3ccccn3)C[C@H]2C1`, with 0.82%.
Consider `CCC1CCCCN1Cc1ncc(C(C)(C)C)o1` (stereo not given), for which the INHIBITION is recorded as 71.2%.
The result for `Cc1ccc(O[C@@H]2C[C@H]3CN(c4ncc(F)cn4)CCN3C2)cc1` reads -98.8%; that for `c1ccc(OC[C@@H]2CCC[C@@]23CNCCO3)nc1`, 66.9%; that for `O=C(NCCc1ccccc1)NCCN1CCC(c2cccs2)CC1`, 77.6%.
The result for `CCn1ccnc1CN(C)C1CCCN(CCCc2ccccc2)C1` (stereo not given) reads 86.8%.
As to `Cc1noc(C)c1CN1CCO[C@H]2CN(Cc3cnn(C)c3)C[C@H]21`, the INHIBITION was 13.9%.
The result for `CCNC(=O)C(C)NC(=O)c1cnc(-c2ccc(C)cc2C)s1` (stereo not given) reads 71.5%; that for `CCS(=O)(=O)NC[C@]12COC[C@H]1CN(Cc1cccnc1OC)C2`, -27.6%.
Then `CCNC(=O)c1cn(C(C)(C)C)c2ncccc12`, with 5.57%; and `Cc1cccc(CN2C[C@@H]3COC[C@]3(COCC(=O)N(C)C)C2)n1`, with -104%.
On to `CN(CCCO)Cc1cc(Cl)ccc1OCC(O)CN1CCCCCC1` (stereo not given), for which the INHIBITION is listed as 90.7%.
The result for `COCCN(C)Cc1cc(Cl)ccc1OCC(O)CN1CCCCCC1` (stereo not given) reads 83.9%; that for `CCC(O)CN1CCN(C(=O)Cc2cc(Cl)ccc2OC)CC1` (stereo not given), -17.7%; that for `COc1ccc(Cl)cc1CC(=O)N1CCN(CC(C)(C)O)CC1`, -155%.
Then `CN(CCO)Cc1cc(Cl)ccc1OCC(O)CN1CCCCCC1` (stereo not given), with 81.5%; and `Cn1cc(C2SCC(=O)Nc3c2c(=O)[nH]n3C2CCOCC2)cn1` (stereo not given), with -57.4%; and `O=C1CSC(c2ccccc2)c2c(n(C3CCOCC3)[nH]c2=O)N1` (stereo not given), with -34.2%.
The result for `c1cc([C@H]2C[C@@H]3CCN(Cc4nccs4)C[C@H]3O2)ncn1` reads -99.9%; that for `Cc1noc([C@H]2C[C@H]3OCC[C@H]3N(Cc3ccncc3)C2)n1`, -164%; that for `CCCn1nc(C)c(-c2cncn2CC2(N(C)C)CCC(C)CC2)c1C` (stereo not given), 70.3%.
Consider `CC(C)Oc1ncnc2c1CCN(Cc1ccc(F)cc1)CC2`, for which the INHIBITION was determined as 70.8%.
With `CC(c1ccc(F)cc1)N1CCN(Cc2ccc(C#N)cc2)CC1` (stereo not given), the INHIBITION is -14.8%.
Then `O=C1[C@H]2CN(Cc3ccc(F)cc3)C[C@H]2CN1c1cncnc1`, with 2.38%; and `Cn1cnc(S(=O)(=O)N2CC3(CCN(Cc4ccncc4)C3)C2)c1`, with -29.2%.
The result for `COCc1cncc2c1CCN(Cc1cnn(C)c1)C2` reads -135%; that for `c1ccc(O[C@H]2CO[C@@]3(CCCN(Cc4nccs4)C3)C2)nc1`, -90.3%.
With `Cc1ccccc1CC1(CO)CCCN(c2ncncc2C(C)C)C1` (stereo not given), the INHIBITION was determined as 85%.
Then `CCS(=O)(=O)N1CCOC2(CCCN(Cc3ccccn3)C2)C1` (stereo not given), with -69.2%; and `CN(C)C(=O)CN1CC[C@@H]2O[C@@H](COCc3cccnc3)CC[C@@H]21`, with -71.1%; and `Cc1nn(C)cc1C1=NS(=O)(=O)N(C)C(C(=O)Nc2ccc(Cl)cc2)=C1`, with 83.4%.
As for `Cc1nn(C)cc1C1=NS(=O)(=O)N(C)C(C(=O)Nc2ccc(Br)cc2)=C1`, the INHIBITION was determined as 90%.
As for `c1ccc(OC[C@H]2CCC[C@]23CN(Cc2nccs2)CCO3)nc1`, the INHIBITION came out at 6.16%.
Regarding `CCCC12CN3CC(C)(CN(C1)C3c1[nH]c(=O)[nH]c(=O)c1C)C2=O` (stereo not given), the INHIBITION was -167%.
The result for `Cc1noc(C)c1CN1CC[C@H]2OCC[C@@]2(C(=O)N(C)C)C1` reads -41.2%; that for `COCCNC(=O)C1(c2ccc(C)c(OC)c2)CCCC1`, 6.63%.
As for `COc1cc(C2(C(=O)NCCn3ccnc3)CCCC2)ccc1C`, the INHIBITION is on record as 50%.
The result for `Cc1cc(C)c(N(CC(O)CNCc2ccccc2)S(C)(=O)=O)c(C)c1` (stereo not given) reads 70.4%.
For `COCCOc1ccccc1CNCC1COC2(CCCC2)O1` (stereo not given), the INHIBITION was determined as 74.3%.
The result for `CCN1CCC(c2cncc(N(C)C)n2)CC1` reads -163%.
Then `CN(C)c1nc(N)nc(CN2CCC(c3ccccc3)CC2)n1`, with 80.4%; and `O=C(N1CCCO1)[C@]12COC[C@H]1CN(Cc1cccnc1)C2`, with -58.8%.
The result for `Cc1ccc(N2CCO[C@H]3CN(Cc4ccc(F)cc4)C[C@H]32)nn1` reads -3.71%; that for `Cc1nc(N2C[C@H]3CC[C@@H](C2)N3)nc2cc(S(C)(=O)=O)ccc12`, -46.7%; that for `Cc1nccn1CCN(C)c1nc(-c2ccc(Cl)cc2)nc2c1CNC2`, 70.5%.
Consider `CCN(CC)CCN(C)c1nc(-c2ccc(Cl)cc2)nc2c1CNC2`, for which the INHIBITION is 88.3%.
Then `CCN1C[C@H]2[C@@H](C1)N(S(=O)(=O)c1cccnc1)CC[C@H]2OC`, with -40.3%; and `NC(=O)CCC1CCCN(c2ccnc3cc(F)ccc23)C1` (stereo not given), with 83.4%; and `Cc1noc(C)c1CN1CC[C@H]2OCC[C@@]2(C(=O)NCC2CC2)C1`, with -139%.
As to `CN(C)Cc1cncc2c1CCN(C1CCOCC1)C2`, the INHIBITION is on record as -179%.
The result for `O=C(N[C@H]1CN[C@H]2CCCO[C@H]21)c1cscn1` reads -37.2%.
The result for `CCC/C=C/c1ccc(CN2CCN(C)CC2)cn1` reads 0.24%; that for `O=C(C1CC2(CCNCC2)CN1)N1CCN(c2cccc(Cl)c2Cl)CC1` (stereo not given), 79.2%.
For the molecule `O=C(NCc1cnn2cccnc12)C1CC2(CCNCC2)CN1` (stereo not given), the INHIBITION was -20.8%.
The result for `O=C(C1CC1)N1CC2(CCNCC2)C1` reads -76.2%.
